Laboratory results: PubChem BioAssay (NCATS)
Records with an inconclusive call do not appear. A number with no mark means an inactive call. Active and inactive are the calls of the source. The call rests on the fitted dose curve; in most records, active means well fitted inhibition curve with a large enough effect; inconclusive means small, poorly fitted or top-dose-only effect; inactive means no such curve, though single readings can be large or run the other way.

Target: Endonuclease 4 (Escherichia coli (strain K12)) (UniProt P0A6C1)
Test: Counterscreen for APE1 Inhibitors: qHTS Validation Assay for Inhibitors of Endonuclease IV (AID 1708)
Details: E. coli endonuclease IV, DNA cleavage fluorescence; series mostly up to 57.1 µM; activity change, negative = inhibition: at the top concentration
From the text: Assay Provider: David M. Wilson, III, National Institute on Aging, NIH
Screening Center PI: Austin, C.P.
Screening Center: NIH Chemical Genomics Center [NCGC]
Escherichia coli endonuclease IV (Endo IV) is the key member of the AP endonuclease superfamily that catalyzes the cleavage of damaged DNA backbone immediately 5' of an AP site. E. coli EndoIV has the same functional activities as human APE1 but has no sequence or structural homology to the human protein. Herein, we utilize E. coli EndoIV to counter screen compound libraries as part of a high-throughput campaign for APE1 inhibitor identification. A concentration-response screen of the LOPAC1280 collection was performed under experimental conditions identical to those used in the APE1 screen.
Inhibition of APE1 activity was screened by utilizing double-stranded short substrate containing tetrahydrofuran (THF) abasic site labeled with rhodamine-type fluorophore (TAMRA) at the 5'-end and with non-fluorescent Black Hole Quencher-2 (BHQ-2) at the opposing 3'-end. An increase in the fluorescence intensity due to incision of the abasic site by APE1 was used to measure the enzyme activity.
Buffer: 50 mM Tris-HCl (pH 7.5) containing 50mM NaCl, 2 mM MgCl2, 1 mM DTT and 0.01% Tween-20.
Buffer in columns 3 and 4 as negative control (no enzyme).
Substrate: 50 nM final concentration of TAMRA/BHQ-2 substrate dispensed throughout the plate.
Enzyme: 2 nM E. coli EndoIV final concentration in columns 1, 2, 5-48. Column 1 is neutral (100% activity).
Control: Pintool transfer of control inhibitor NSC-13755 to column 2 of all assay plates. Two-fold, 16 pt dilution in duplicate to produce final concentrations in the 5.75 uM - 0.175 nM range.
Three uL of enzyme were dispensed to 1536-well Greiner black solid bottom plates. Compounds (23 nL) were transferred via Kalypsys pintool. The plates were incubated for 15 min at room temperature, and then 1 uL of substrate solution was added to start the reaction. The plates were immediately transferred into ViewLux High-throughput CCD imager (Perkin-Elmer) in order to measure the reaction progress in kinetic mode (three reads every 60 seconds) using 525 nm excitation and 598 nm emission fluorescence protocol. The fluorescence intensity difference between the third and the first time points was used to compute reaction progress.
On the % scale 0 is the no-effect control and ±100 the full control effect; potency means the concentration at half of the fitted maximal effect.

Row | Compound | activity change, negative = inhibition [%] | Potency
1 | CC(CN1c2ccccc2Sc2ccccc21)N(C)C (centres undefined) | -9.64 | 
2 | NC1CCN(c2cccc(Cl)n2)CC1 | -10.1 | 
3 | CCCCCCCCCCCCCCCC(=O)NCCO | -8.19 | 
4 | CCN(CC)CCOC(=O)C1(C2CCCCC2)CCCCC1 | -8.76 | 
5 | CNCCC(Oc1ccc(C(F)(F)F)cc1)c1ccccc1 (centres undefined) | -4.74 | 
6 | CC(C)NC[C@H](O)c1ccc(O)c(O)c1 |  | inactive
7 | C[C@H]1O[C@@H](n2cc(F)c(=O)[nH]c2=O)[C@H](O)[C@@H]1O | -13.1 | 
8 | CN(C)CC[C@@H](c1ccc(Cl)cc1)c1ccccn1 | -8.03 | 
9 | CCN(CC)CCNC(=O)c1cc(Cl)c(N)cc1OC | -7.55 | 
10 | CC(C)(C(=O)O)c1ccc(C(O)CCCN2CCC(C(O)(c3ccccc3)c3ccccc3)CC2)cc1 (centres undefined) | -6.18 | 
11 | C#CCN(C)Cc1ccccc1 | -5.3 | 
12 | CC(=O)OCC(=O)[C@@]1(O)CC[C@H]2[C@@H]3CCC4=CC(=O)CC[C@]4(C)[C@H]3C(=O)C[C@@]21C | -8.59 | 
13 | O=C1N=C(O)CN1/N=C/c1ccc(-c2ccc([N+](=O)[O-])cc2)o1 | -6.99 | 
14 | CCN(CC)CCCC(C)Nc1c2ccc(Cl)cc2nc2ccc(OC)cc12 (centres undefined) |  | 12.6 µM (active)
15 | CC(C)C(=O)c1c(C(C)C)nn2ccccc12 | -10.2 | 
16 | OCc1cc(C(O)CNCCCCCCOCCCCc2ccccc2)ccc1O (centres undefined) | -9.08 | 
17 | CC(C(O)c1ccc(O)cc1)N1CCC(Cc2ccccc2)CC1 (centres undefined) | -3.37 | 

Row | Compound | activity change, negative = inhibition [%] | Potency
18 | CC(C)(C)c1onc(OCP(=O)(O)O)c1CC(N)C(=O)O (centres undefined) | 0.562 | 
19 | C[C@](N)(Cc1ccc(O)cc1)C(=O)O | -6.35 | 
20 | CNC(=O)Oc1ccc2c(c1)[C@]1(C)CCN(C)[C@@H]1N2C | -1.77 | 
21 | N=c1c[n+](N2CCOCC2)[n-]o1 | -9.24 | 
22 | COC(=O)C1=C(C)NC(C)=C(C(=O)OC)C1c1ccccc1[N+](=O)[O-] | -12 | 
23 | COc1ccc(Cl)cc1C(=O)NCCc1ccc(S(=O)(=O)NC(=O)NC2CCCCC2)cc1 | -12.1 | 
24 | CC1=C(CC(=O)O)c2cc(F)ccc2/C1=C\c1ccc(S(C)(=O)=O)cc1 | -6.59 | 
25 | CNCC(O)c1ccc(O)c(O)c1 (centres undefined) | 4.58 | 
26 | Nc1cc(=O)[nH]c(N)n1 | -9.56 | 
27 | C=Cc1c(C)c2cc3[nH]c(cc4nc(cc5nc(cc1[nH]2)C(C)=C5CCC(=O)O)C(CCC(=O)O)=C4C)c(C)c3C=C | -8.76 | 
28 | CC1=C(/C=C/C(C)=C/C=C/C(C)=C/C(=O)O)C(C)(C)CCC1 | -8.84 | 
29 | NC(=O)c1ncn([C@@H]2O[C@H](CO)[C@@H](O)[C@H]2O)n1 | -6.75 | 
30 | NC(N)=NCCC[C@H](N)C(=O)O | -7.47 | 
31 | CC1=C(CC(=O)O)c2cc(F)ccc2/C1=C\c1ccc(S(C)=O)cc1 (centres undefined) | -7.71 | 
32 | CC[C@H]1CN2CCc3cc(OC)c(OC)cc3[C@@H]2C[C@@H]1C[C@H]1NCCc2cc(OC)c(OC)cc21 | -2.57 | 
33 | CCCn1cnc2c1c(=O)n(CCCCC(C)=O)c(=O)n2C | -0.562 | 
34 | CN(C)CCOC(C)(c1ccccc1)c1ccccn1 (centres undefined) | -7.87 | 
